These results are taken from PubChem BioAssay AID504700 (The Scripps Research Institute Molecular Screening Center, 2011).

Structures are written as SMILES. Among all 340,000 compounds or so, about 270 (0.079%) were called active. For the sample, actives were picked, then their nearest neighbours and some compounds at random. Values without a mark were called inactive.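 How the source made its calls: active means activation above a cutoff set at the mean over all compounds plus 3 SD (cut at about 18% in these data); inactive means the rest.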

Chain of cAMP-dependent protein kinase catalytic subunit beta (Homo sapiens) + cAMP-dependent protein kinase type II-beta regulatory subunit (Homo sapiens) (P31323 whole entry, looked up, other chains not shown, the tested form may be a part): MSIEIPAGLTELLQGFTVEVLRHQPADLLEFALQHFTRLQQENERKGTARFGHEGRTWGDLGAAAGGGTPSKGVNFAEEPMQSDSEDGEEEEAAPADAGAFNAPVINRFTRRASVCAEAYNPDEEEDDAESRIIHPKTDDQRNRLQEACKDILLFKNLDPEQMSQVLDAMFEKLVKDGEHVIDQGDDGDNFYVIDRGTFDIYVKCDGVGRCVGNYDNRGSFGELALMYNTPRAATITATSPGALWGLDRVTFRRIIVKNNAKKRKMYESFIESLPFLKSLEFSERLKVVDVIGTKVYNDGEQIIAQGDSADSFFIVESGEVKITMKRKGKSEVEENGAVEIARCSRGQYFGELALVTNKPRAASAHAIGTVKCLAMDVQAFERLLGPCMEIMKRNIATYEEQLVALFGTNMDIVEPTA

This experiment addresses cAMP-dependent protein kinase catalytic subunit beta (Homo sapiens) + cAMP-dependent protein kinase type II-beta regulatory subunit (Homo sapiens) (UniProt P22694+P31323). The experiment can be described thus: compounds dissociating PKAc from R2B subunit – biochemical, fluorescence polarization, Cy5-IP20, human, primary screen (AID 504700).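 Further: higher means more holoenzyme dissociation and a rise in polarization.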 Conditions: PKA-R2B holoenzyme dissociation, at 11.4 µM, stronger effect = higher value, 0% DMSO only, 100% 113 µM cGMP, R2B truncated from residue 108, S112A mutant. A general note: Polarisation of emitted light reports the rotation of a fluorescent probe.
On to `C[C@H]1NS(=O)(=O)c2cc(Cl)ccc2O[C@@H]1c1ccccc1`, for which the activation is -0.08%. The value for `COc1ccc(-c2ccc(CN3C(CC(C)C)C(=O)N(Cc4cn(CC5CCCCC5)nn4)CCS3(=O)=O)cc2)cn1` (stereo unspecified) was 5.33%; that for `COc1ccc(C(=O)CSc2nnc(NC(=O)C3CC(=O)N(c4cccc(OC)c4)C3)s2)cc1` (stereo unspecified) was -12.2%; that for `O=C(COC(=O)c1ccc(S(=O)(=O)N2CCCCCC2)cc1)Nc1ccccc1C(F)(F)F` was -16.8%.

In the case of `C[C@H]1CN([C@@H](C)CO)C(=O)c2cc(-c3cccc(F)c3)cnc2O[C@@H]1CN(C)S(C)(=O)=O`, the activation is 4.49%. Regarding `Cc1[nH]c2ccccc2c1C(=O)C(=O)NCc1nnnn1-c1cccc(F)c1`, the activation is -2.65%. For `Cc1cccc(C)c1NC(=O)CNC(=O)c1ccc(N2CCOCC2)c([N+](=O)[O-])c1`, the activation is -5.41%.

Regarding `O=C(OCc1cn([C@@H]2C[C@H](c3ccc(Cl)cc3)N(Cc3cccs3)C[C@H]2O)nn1)c1ccccc1`, the activation is -14.6%. `CCCCN1C(=O)C(CC(=O)NC(c2ccccc2)c2ccccc2)CC(C(=O)N2CCOCC2)=C1C` (stereo unspecified): the activation was -5.21%. `O=C(c1ncn2c1c(=O)[nH]c1ccccc12)N1CCc2ccccc2C1`: the activation was 0.26%.

Take `O=C1OCCC1=COCCCCOC=C1CCOC1=O`: the activation is 3.03%. The value for `CC1=C(C(=O)N(C)C)CC(CC(=O)NCCN2CCOCC2)C(=O)N1Cc1ccccc1` (stereo unspecified) was 10.5%; that for `Cc1ccc(S(=O)(=O)N2CCCCC2)cc1NC(=O)CCNC(=O)c1ccccc1Cl` was 16.1%. On to `Cc1cc(C)n2nc(C(=O)N3CCN(Cc4ccc5c(c4)OCO5)CC3)nc2n1`, for which the activation was -11.3%. `Cn1c(=O)cc(OCCCC(=O)N2CCN(Cc3ccc4c(c3)OCO4)CC2)c2ccccc21`: the activation is -7.18%. Under `O=C1NC(Cc2ccccc2)c2nc3ccc(Br)cc3c(=O)n2-c2cc3ccccc3cc21` (stereo unspecified) stands -6.52%. Take `O=C(c1ccccc1)N1CCN(c2cc(-c3ccccc3)nc3cc(-c4cccc(Cl)c4)nn23)CC1`: the activation was -2.44%. For `COc1ccc(CN2C(=O)C(CC(=O)NCCN3CCOCC3)CC(C(=O)N(C(C)C)C(C)C)=C2C)cc1` (stereo unspecified), the activation was -6%. Consider `O=C1[C@H]2[C@@H](c3ccc(C(F)(F)F)cc3)N[C@]3(CCCN(Cc4ccc(Cl)cc4)C3=O)[C@H]2C(=O)N1Cc1ccccc1`, for which the activation was -7.06%.

Regarding `COc1ccc(C/C(C)=N/NC(=O)c2ccncc2)cc1`, the activation is 18.7% (active). Under `COc1ccc(N(CC(=O)NCc2ccc(F)cc2)C(=O)CCC(=O)Nc2nccs2)cc1` stands -12.4%. Under `COc1ccc(C(C)(C)C)cc1NC(=O)CN(C)C1=NS(=O)(=O)c2ccccc21` stands -0.8%; under `COc1ccc([N+](=O)[O-])cc1NC(=O)C(C)OC(=O)C1c2ccccc2Oc2ccccc21` (stereo unspecified), -4.93%. `Cc1cc(=O)c2ccc(NC(=O)c3ccccc3)cc2[nH]1`: the activation is 0.43%. The value for `N#Cc1ccccc1CN1C(=O)S/C(=C/c2cccn2-c2cccc(C(=O)O)c2)C1=O` was 24.5% (active). Under `CC1=C(C(=O)N2CCOCC2)CC(CC(=O)NCC2CCCCC2)C(=O)N1Cc1ccc(F)cc1` (stereo unspecified) stands -0.55%. Under `CCC1NC(=O)c2cccnc2-n2c1nc1ccc(C)cc1c2=O` (stereo unspecified) stands 2.84%; under `C/C(COc1ccccc1)=N\NC(=O)c1nnn(-c2nonc2N)c1-c1ccc(C)cc1`, -17.1%; under `O=C(c1cccs1)N1C[C@H](n2cc(C3CC3)nn2)[C@@H](O)C[C@@H]1c1ccccc1`, 5.94%. On to `COCCCn1c(=O)/c(=C/c2ccccc2OC(C)C)s/c1=C(\C#N)C(=O)Nc1ccc(C(=O)O)cc1`, for which the activation was 0.06%.

Consider `COc1ccc(C(=O)OCC(=O)Nc2cc(C)on2)cc1F`, for which the activation was 1.88%. Take `C[C@H](CO)N1C[C@H](C)[C@H](CN(C)C(=O)Nc2ccc3c(c2)OCO3)Oc2ncc(Br)cc2C1=O`: the activation is 6.88%. The value for `COc1ccc(-c2cnc3c(c2)C(=O)N([C@H](C)CO)C[C@@H](C)[C@H](CN(C)Cc2ccccc2)O3)cc1` was 5.52%; that for `CC(=O)c1ccc(OCC(=O)N(C)C2CCS(=O)(=O)C2)cc1` (stereo unspecified) was -5.08%; that for `C[C@H]1CN([C@@H](C)CO)C(=O)CCCn2cc(nn2)CO[C@@H]1CN(C)S(=O)(=O)c1ccc(-c2ccccc2)cc1` was -2.02%. In the case of `O=S(=O)(NCCc1ccncc1)c1ccccc1`, the activation was -6.62%. Regarding `COc1cccc(C(=O)Nc2ccc3nc4n(c(=O)c3c2)CCCCC4)c1`, the activation is -0.66%.

In the case of `COc1ccc(C(CNC(=O)c2ccc(OCc3cscn3)cc2)N2CCCC2)cc1` (stereo unspecified), the activation was 3.82%. Under `CN1CCn2cnc(C(=O)NCC(=O)OC(C)(C)C)c2C1=O` stands 6.86%; under `O=C(c1ccc(CS(=O)Cc2ccccc2Cl)o1)N1CCN(c2ccccc2)CC1` (stereo unspecified), 2.13%. The value for `N#CCCN(C(=O)Nc1ccc(Cl)c(Cl)c1)C1CCCCC1` was 1.61%. Regarding `Cc1ccccc1-c1ccc2c(c1)O[C@@H](CN(C)Cc1ccc(C(=O)O)cc1)[C@@H](C)CN([C@H](C)CO)S2(=O)=O`, the activation was 1.68%.

Regarding `COc1ccc(NC(=O)CN(C)C(=O)c2cc(C)oc2C)cc1`, the activation is 7.31%.

With `CCC(Oc1ccccc1)C(=O)OCC(=O)Nc1c(C)nn(-c2ccccc2)c1C` (stereo unspecified), the activation was -5.13%. As for `O=C(OCC(=O)N1CCCCCC1)c1cccc(Cl)c1Cl`, the activation was -0.23%.

In the case of `c1ccc(CNCc2ccc(CNCc3ccccc3)cc2)cc1`, the activation is -1.27%. Under `C=CCOc1cccc(C2C(C(=O)c3ccc(C)o3)=C(O)C(=O)N2CCN2CCOCC2)c1` (stereo unspecified) stands 2.21%. For `CSc1ncccc1C(=O)N1CCCC(Nc2ccc(F)c(F)c2)C1` (stereo unspecified), the activation was -3.17%.

Consider `CCOc1cc(/C=N/NC(=O)c2ccncc2)cc(Br)c1O`, for which the activation is -1.34%.

With `COc1ccc(S(=O)(=O)N2CCCCC2)cc1C(=O)NC1CCS(=O)(=O)C1` (stereo unspecified), the activation is -9.4%. As for `O=C(CN(C(=O)CCC(=O)Nc1nccs1)c1ccc(F)cc1)NCc1ccc2c(c1)OCO2`, the activation was 18.4% (active).
